Test results published in the supplement of paper PMC11732987, “Enantioselective OTUD7B fragment discovery through chemoproteomics screening and high-throughput optimisation” (Communications Chemistry, 2025).

Key:
Assay in all cases: log2 ratio of Biotin-Ahx-Ub-VS probe labelling (fragment/DMSO); higher = less target engagement (more negative = stronger competition), active = hit call of the paper (q ≤ 0.05, log2 ratio ≤ -1)
Conditions in all cases: compound concentration: 200 uM; treatment time: 3 h
OTUD6B = target: T1, OTUD6B (UniProt Q8N6M0)
T1 sequence (whole entry): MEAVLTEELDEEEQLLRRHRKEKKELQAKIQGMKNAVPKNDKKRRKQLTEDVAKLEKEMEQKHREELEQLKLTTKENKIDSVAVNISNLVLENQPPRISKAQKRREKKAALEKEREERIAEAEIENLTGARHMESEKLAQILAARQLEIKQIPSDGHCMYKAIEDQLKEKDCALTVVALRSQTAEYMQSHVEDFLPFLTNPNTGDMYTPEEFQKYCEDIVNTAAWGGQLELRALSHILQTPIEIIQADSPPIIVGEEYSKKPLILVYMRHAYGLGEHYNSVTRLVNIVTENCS
Procedure, shortened: (§1)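 The table lists average log2 ratios of fragment over vehicle, from an unpaired t-test on global-median-normalised Spectronaut label-free quantities. Proteins with ≥2 unique peptides were used. Samples were HEK293T lysate (495 µg) treated in triplicate with fragment at 200 µM or vehicle for 3 h, then with Biotin-Ahx-Ub-VS (0.5 µM final) for 1 h, with labelled DUBs NeutrAvidin-enriched and run by diaPASEF LC-MS/MS.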

OTUD7B = target: T2, OTUD7B (UniProt Q6GQQ9)
T2 sequence (whole entry): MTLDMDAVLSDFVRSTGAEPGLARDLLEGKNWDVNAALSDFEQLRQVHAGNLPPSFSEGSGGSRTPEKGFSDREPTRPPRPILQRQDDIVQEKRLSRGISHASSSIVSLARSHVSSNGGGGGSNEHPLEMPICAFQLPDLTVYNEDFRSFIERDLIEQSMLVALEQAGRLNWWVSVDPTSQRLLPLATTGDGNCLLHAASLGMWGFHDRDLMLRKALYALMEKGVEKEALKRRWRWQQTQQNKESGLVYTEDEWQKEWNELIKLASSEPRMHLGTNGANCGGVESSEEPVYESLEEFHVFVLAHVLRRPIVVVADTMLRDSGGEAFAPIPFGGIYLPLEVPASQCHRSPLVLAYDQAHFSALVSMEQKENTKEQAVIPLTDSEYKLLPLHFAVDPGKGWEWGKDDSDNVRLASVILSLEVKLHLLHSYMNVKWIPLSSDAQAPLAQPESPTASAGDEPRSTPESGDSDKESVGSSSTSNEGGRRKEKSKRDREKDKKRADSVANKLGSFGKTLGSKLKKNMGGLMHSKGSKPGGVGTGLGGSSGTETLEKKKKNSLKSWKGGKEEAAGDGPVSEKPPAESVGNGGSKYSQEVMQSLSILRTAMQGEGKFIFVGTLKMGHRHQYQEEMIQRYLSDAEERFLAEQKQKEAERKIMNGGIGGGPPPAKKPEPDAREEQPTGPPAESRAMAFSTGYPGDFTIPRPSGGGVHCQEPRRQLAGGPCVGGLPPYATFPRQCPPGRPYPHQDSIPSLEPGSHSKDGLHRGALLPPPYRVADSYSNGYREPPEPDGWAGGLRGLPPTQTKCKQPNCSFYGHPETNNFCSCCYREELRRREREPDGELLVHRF
Procedure, shortened: as §1

PRPF8 = PRPF8 (UniProt Q6P2Q9)
Procedure, shortened: as §1

PSMD7 = target: T3, PSMD7 (UniProt P51665)
T3 sequence (whole entry): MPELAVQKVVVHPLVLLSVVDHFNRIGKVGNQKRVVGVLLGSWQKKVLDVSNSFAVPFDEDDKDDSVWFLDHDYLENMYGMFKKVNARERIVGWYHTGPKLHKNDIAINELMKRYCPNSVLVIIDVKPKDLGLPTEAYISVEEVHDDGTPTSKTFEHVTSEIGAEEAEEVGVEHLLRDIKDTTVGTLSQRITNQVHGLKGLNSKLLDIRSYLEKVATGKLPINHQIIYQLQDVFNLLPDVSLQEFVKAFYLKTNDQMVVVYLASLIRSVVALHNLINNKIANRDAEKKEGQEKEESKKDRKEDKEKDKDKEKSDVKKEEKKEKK
Procedure, shortened: as §1

UCHL1 = UCHL1 (UniProt P09936)
Sequence of UCHL1 (P09936 whole entry, looked up): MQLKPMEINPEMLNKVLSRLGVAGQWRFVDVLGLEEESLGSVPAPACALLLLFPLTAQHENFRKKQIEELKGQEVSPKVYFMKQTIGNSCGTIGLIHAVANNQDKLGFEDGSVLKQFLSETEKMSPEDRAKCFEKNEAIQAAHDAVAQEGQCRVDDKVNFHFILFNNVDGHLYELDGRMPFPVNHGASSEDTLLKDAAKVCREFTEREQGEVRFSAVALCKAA
Procedure, shortened: as §1

UCHL3 = target: T4, UCHL3 (UniProt P15374)
T4 sequence (whole entry): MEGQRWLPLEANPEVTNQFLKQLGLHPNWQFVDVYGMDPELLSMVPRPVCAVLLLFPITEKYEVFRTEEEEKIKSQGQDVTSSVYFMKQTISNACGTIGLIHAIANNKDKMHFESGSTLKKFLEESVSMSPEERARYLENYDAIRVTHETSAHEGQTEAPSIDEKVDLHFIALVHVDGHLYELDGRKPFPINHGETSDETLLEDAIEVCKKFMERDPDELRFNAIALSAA
Procedure, shortened: as §1

UCHL5 = target: T5, UCHL5 (UniProt Q9Y5K5)
T5 sequence (whole entry): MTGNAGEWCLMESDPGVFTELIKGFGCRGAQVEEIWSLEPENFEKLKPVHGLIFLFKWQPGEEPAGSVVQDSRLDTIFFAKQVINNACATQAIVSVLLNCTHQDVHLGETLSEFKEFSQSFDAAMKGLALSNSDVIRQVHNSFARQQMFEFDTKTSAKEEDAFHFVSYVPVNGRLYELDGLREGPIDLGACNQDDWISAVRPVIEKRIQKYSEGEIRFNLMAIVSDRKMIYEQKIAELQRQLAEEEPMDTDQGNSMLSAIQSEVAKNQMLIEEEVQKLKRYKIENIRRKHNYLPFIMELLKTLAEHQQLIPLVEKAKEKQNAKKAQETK
Procedure, shortened: as §1

USP10 = USP10 (UniProt Q14694)
Sequence of USP10 (Q14694 whole entry): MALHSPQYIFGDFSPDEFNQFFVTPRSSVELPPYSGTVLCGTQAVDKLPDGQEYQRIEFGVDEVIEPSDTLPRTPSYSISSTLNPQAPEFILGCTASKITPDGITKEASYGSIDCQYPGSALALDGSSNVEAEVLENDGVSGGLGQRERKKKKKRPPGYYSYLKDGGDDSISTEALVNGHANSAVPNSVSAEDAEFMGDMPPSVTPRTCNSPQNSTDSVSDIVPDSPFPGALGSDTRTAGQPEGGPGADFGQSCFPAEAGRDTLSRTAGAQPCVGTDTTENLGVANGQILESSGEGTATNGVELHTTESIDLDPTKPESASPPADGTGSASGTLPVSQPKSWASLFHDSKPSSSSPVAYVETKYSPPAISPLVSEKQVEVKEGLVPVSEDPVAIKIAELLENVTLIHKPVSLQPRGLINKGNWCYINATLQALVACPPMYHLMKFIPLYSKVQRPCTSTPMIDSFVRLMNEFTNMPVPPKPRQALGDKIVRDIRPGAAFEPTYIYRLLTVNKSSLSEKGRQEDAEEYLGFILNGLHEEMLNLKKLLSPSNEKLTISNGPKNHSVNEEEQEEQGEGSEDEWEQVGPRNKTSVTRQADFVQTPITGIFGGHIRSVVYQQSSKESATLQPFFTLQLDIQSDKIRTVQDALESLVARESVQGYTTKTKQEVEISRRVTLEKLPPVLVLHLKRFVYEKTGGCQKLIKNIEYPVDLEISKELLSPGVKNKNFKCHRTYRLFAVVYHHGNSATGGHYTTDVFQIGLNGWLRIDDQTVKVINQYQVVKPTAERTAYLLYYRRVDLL
Procedure, shortened: as §1

USP15 = target: T6, USP15 (UniProt Q9Y4E8)
T6 sequence (whole entry): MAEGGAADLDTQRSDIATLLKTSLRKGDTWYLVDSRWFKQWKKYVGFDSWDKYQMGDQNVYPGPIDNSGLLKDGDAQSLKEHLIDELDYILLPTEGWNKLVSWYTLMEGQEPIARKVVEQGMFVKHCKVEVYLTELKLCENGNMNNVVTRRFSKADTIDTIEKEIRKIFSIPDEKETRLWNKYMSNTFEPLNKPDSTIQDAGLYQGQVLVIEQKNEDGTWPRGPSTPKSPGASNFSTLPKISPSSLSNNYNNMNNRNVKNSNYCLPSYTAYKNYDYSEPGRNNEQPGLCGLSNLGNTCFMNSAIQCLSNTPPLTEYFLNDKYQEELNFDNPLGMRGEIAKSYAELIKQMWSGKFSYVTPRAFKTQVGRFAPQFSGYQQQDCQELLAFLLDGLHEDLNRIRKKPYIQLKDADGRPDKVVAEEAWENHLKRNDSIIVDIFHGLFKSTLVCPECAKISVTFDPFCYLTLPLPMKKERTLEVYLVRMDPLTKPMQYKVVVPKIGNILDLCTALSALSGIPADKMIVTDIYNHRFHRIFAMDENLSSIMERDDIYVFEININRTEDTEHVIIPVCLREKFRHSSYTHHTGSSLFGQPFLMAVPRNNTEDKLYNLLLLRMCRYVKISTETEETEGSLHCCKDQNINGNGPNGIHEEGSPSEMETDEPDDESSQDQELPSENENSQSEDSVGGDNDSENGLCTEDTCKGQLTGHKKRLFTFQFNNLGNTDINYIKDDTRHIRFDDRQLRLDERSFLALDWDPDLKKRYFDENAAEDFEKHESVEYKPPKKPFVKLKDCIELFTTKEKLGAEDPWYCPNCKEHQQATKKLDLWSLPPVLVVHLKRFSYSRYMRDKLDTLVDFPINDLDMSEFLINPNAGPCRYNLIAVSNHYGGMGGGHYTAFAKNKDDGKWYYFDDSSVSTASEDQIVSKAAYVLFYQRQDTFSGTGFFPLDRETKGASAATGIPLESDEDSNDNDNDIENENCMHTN
Procedure, shortened: as §1

USP16 = USP16 (UniProt Q9Y5T5)
Sequence of USP16 (Q9Y5T5 whole entry, looked up): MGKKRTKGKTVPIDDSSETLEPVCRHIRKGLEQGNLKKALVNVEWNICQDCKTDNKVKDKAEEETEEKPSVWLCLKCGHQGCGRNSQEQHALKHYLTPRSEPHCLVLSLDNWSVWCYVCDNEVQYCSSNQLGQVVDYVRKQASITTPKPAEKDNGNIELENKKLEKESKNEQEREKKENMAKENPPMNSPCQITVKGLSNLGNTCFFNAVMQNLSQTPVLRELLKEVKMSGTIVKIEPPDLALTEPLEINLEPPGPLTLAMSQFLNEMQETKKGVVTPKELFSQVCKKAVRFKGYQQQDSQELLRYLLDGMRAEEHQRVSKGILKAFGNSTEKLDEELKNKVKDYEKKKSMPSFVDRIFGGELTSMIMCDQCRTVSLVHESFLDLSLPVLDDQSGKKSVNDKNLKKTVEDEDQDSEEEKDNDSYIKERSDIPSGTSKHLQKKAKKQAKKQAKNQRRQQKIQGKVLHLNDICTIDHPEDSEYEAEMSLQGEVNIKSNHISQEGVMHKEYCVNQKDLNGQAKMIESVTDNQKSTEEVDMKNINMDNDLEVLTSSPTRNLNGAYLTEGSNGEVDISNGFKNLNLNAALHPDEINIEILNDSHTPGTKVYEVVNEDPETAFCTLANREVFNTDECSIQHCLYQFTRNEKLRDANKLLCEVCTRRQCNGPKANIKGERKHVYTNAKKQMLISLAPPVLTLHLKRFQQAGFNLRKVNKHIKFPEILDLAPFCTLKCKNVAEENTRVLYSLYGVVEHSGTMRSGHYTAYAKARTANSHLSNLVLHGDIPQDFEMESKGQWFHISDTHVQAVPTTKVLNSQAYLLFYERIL
Procedure, shortened: as §1

Measured: log2 ratio of Biotin-Ahx-Ub-VS probe labelling

O=C(CCl)NCc1noc(C2CC2)n1
active: UCHL1 -1.67
inactive: OTUD6B -0.344 | OTUD7B -0.572 | PRPF8 -0.106 | PSMD7 -0.219 | UCHL3 0.307 | UCHL5 -0.363 | USP10 -0.164 | USP15 -0.193 | USP16 -0.127
